Most compounds without a hit are left out; they make up all but 3.4% or so of the library.
PP1 counter: counter-screen for PP5 inhibitors: inhibitors of human PP1-alpha; inhibition, % at 6.7 µM; AID 2235; P62136; 0.9% of 320,000 active; purified PP1alpha, OMFP fluorescence;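 active = inhibition above the mean inhibition of all tested compounds plus 3 SD, computed separately for each screening campaign, cut at about 15% in these data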
Target sequence (P62136 whole entry, looked up): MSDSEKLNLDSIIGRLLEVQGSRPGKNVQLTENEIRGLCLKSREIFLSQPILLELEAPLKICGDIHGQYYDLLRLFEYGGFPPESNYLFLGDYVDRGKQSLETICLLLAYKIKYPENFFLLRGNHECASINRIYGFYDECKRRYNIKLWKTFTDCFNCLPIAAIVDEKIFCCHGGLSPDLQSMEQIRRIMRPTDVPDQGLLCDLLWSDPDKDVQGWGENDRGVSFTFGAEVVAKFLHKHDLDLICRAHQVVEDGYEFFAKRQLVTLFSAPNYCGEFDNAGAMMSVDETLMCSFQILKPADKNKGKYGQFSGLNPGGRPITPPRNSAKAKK
PAFAH1B2 inh: blocks human PAF acetylhydrolase 1b catalytic subunit 2; P68402; recombinant PAFAH1B2, FP-rhodamine activity probe, fluorescence polarization; inhibition, % at 3.39 µM; 1.2% of 340,000 active; AID 492953;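 active = inhibition above the mean of all tested compounds plus 3 SD, cut at about 24% in these data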;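 also: 0% = enzyme with DMSO and 100% = wells lacking PAFAH1B2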
PP5 primary: PP5 (human) phosphatase inhibition | P53041 | purified PP5c, OMFP substrate fluorescence | inhibition, % at 6.7 µM | 0.18% of 320,000 active | AID 1987;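 active = inhibition above the campaign's mean inhibition across all tested compounds plus 3 SD, cut at about 9.5% in these data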;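 also: 0% = DMSO only and 100% = 100 µM cantharidin control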
pPAFAH inh: pPAFAH (human) enzyme inhibition | Q13093 | recombinant pPAFAH, FP-rhodamine probe fluorescence polarization | inhibition, % at 3.39 µM | 1.5% of 330,000 active | AID 463082;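 active = inhibition above the mean inhibition across the screen plus 3 SD, cut at about 25% in these data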;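 also: inhibitors block binding of the rhodamine activity-based probe so polarization drops; 0% = enzyme with DMSO and 100% = wells lacking pPAFAH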
PAFAH2 inh: PAFAH2 (human) inhibition | recombinant PAFAH2, FP-rhodamine activity probe, fluorescence polarization | inhibition, % at 3.39 µM | AID 492956 | 0.99% of 340,000 active | Q99487;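 active = inhibition above the mean over all tested compounds plus 3 SD, cut at about 30% in these data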;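 also: inhibitors block probe labeling of enzyme so polarization drops; 0% = enzyme with DMSO and 100% = wells lacking PAFAH2 protein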
PAFAH1B3 FP inh: inhibitors of human PAFAH1B3 | AID 492972 | inhibition, % at 3.39 µM | 0.28% of 340,000 active | Q15102 | recombinant PAFAH1B3, FP-rhodamine probe, fluorescence polarization;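 active = inhibition above the screen-wide average of all tested compounds plus 3 SD, cut at about 25% in these data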;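 also: 0% = enzyme with DMSO only and 100% = wells lacking PAFAH1B3 protein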
Target sequence (Q15102 whole entry, looked up): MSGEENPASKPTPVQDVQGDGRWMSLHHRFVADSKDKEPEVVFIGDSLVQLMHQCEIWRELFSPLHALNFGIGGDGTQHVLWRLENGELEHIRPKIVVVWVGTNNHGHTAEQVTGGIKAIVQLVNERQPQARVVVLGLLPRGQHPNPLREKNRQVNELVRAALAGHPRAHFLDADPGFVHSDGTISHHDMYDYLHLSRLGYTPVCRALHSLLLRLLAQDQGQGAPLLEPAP
An asterisk follows results filed as active; . = not tested or not shown.

SMILES	PP1 counter	PAFAH1B2 inh	PP5 primary	pPAFAH inh	PAFAH2 inh	PAFAH1B3 FP inh
CC1CCN(C(=O)c2scc3c2OCCO3)CC1	1	1	2	-1	9	6
COc1ccc(OCc2nnc(SCC(=O)NC3CC4CCC3C4)o2)cc1 (stereo not drawn)	-1	6	-1	4	-6	0
COC(=O)c1cc(S(=O)(=O)NCCc2ccc(Cl)cc2)c[nH]1	4	26*	0	11	3	2
CCCn1c2ccccc2c2cnn(CC(=O)NCCOC)c(=O)c21	.	7	.	.	0	6
CCCCn1c(NCc2ccncc2)nc2ccccc21	3	-1	2	5	13	-4
COc1cccc(C2Nc3c(F)cc(Br)cc3C3C=CCC32)c1OC (stereo not drawn)	-3	2	-1	0	9	16
O=C(c1ccccc1)N1CCC(CC2CC(c3cccc(Br)c3)=NO2)(C(=O)NCC2CCCCC2)CC1 (stereo not drawn)	10	1	4	26*	-1	-7
N#C/C(=C/c1ccc(O)c(O)c1)C(=O)NCc1ccc(Cl)cc1	-2	53*	3	30*	35*	12
CC[C@@]1(C(=O)OC)N[C@H](CN(C)C(=O)COC)[C@@H]2C(=O)N(Cc3ccccc3)C(=O)[C@@H]21	.	5	.	2	11	2
CCOc1cc(C(N)=O)cc(OCC)c1OCC	-2	0	2	1	-1	8
CC1(OC(=O)c2cnc3ccccc3n2)C(=O)C=C2C=C(c3ccc(C#N)cc3)OC=C2C1=O (stereo not drawn)	-4	.	0	11	.	.
CCCCCOc1ccc(NC(=O)C(=O)NCCC2=CCCCC2)cc1	0	2	-1	-2	2	0
O=C(CSc1nnc(SCc2ccccc2)s1)N/N=C/C=C\c1ccco1	7	3	4	28*	27	3
COCc1nnc(NC(=O)c2ccc(S(=O)(=O)N3CCCc4ccccc43)cc2)o1	17*	6	1	6	8	2
O=C(CC(C(=O)O)C1CCCO1)Nc1cccc(C(F)(F)F)c1 (stereo not drawn)	5	3	0	-2	8	-3
COC(=O)CCCC1=CC2=CC(=O)C(C)(OC(=O)c3cccs3)C(=O)C2=CN1Cc1ccc2c(c1)OCO2 (stereo not drawn)	18*	6	2	16	8	0
CC(=O)N1CCOc2ccc(S(=O)(=O)NCc3ccc(C)cc3)cc21	-1	34*	0	3	1	11
O=C(O)CCCCCCCCCCCc1ccccc1	10	55*	3	25*	16	10
COc1ccc(C(NC(=O)/C=C\c2ccco2)c2ccc(OC)c(OC)c2)cc1 (stereo not drawn)	1	3	0	5	1	2
CCOC(=O)C1=C(C)NC2=C(C(=O)c3ccccc32)C1c1ccc(O)cc1 (stereo not drawn)	1	6	6	32*	16	13
N#CC1=C(S)N(c2ccccc2)C(c2ccc(-c3ccc(Cl)c(Cl)c3)o2)NC1=O (stereo not drawn)	12	-2	0	34*	-1	-4
Cc1cc(-c2ccc(N=Nc3c(S(=O)(=O)O)cc4cc(S(=O)(=O)O)cc(N)c4c3O)c(C)c2)ccc1N=Nc1c(S(=O)(=O)O)cc2cc(S(=O)(=O)O)cc(N)c2c1O	76*	.	18*	53*	.	.
Cc1cccc(C2=NN(c3ccc(Br)cc3)[C@@H](C(=O)N3CCOC3=O)[C@@H]2c2ccccc2)c1	.	2	.	29*	7	11
Cc1cc(-c2ccc(Cl)cc2)n2nc(C)cc2n1	-4	-3	-1	8	-8	11
CC1CN(S(=O)(=O)c2cccc(C(=O)N3CCC(C(N)=O)CC3)c2)CC(C)O1 (stereo not drawn)	.	4	.	6	8	4
SMILES	PP1 counter	PAFAH1B2 inh	PP5 primary	pPAFAH inh	PAFAH2 inh	PAFAH1B3 FP inh
O=C(CCOc1ccccc1)N1CCN(c2ccc(O)cc2)CC1	-4	2	1	31*	12	3
O=C(COC(=O)/C=C/c1ccccc1Cl)NCc1ccccc1	0	3	3	18	29	11
Cc1occc1C(=O)N1CCCC(Nc2ccc(C(C)C)cc2)C1 (stereo not drawn)	0	5	1	9	0	1
CC(C)C1Nc2ccc(S(N)(=O)=O)cc2C2C=CCC21 (stereo not drawn)	1	32*	2	9	5	8
CC(OC(=O)CCCN=C1NS(=O)(=O)c2ccccc21)C(=O)Nc1ccc(F)c(F)c1F (stereo not drawn)	-3	2	-1	-3	1	2
CC(C)CNC(=O)COC(=O)c1ccc2c(c1)C(=O)N(Cc1ccco1)C2=O	3	0	2	27*	5	0
CC(C)(C)c1ccc(N2C(=O)CC(C/C=C/c3ccccc3)C2=O)cc1 (stereo not drawn)	0	1	1	2	4	6
CC(C)(C)C1CCc2c(sc(NC(=O)C3CC=CCC3C(=O)O)c2C#N)C1 (stereo not drawn)	11	59*	4	31*	12	10
CC(=O)Nc1ccc(NC(=O)C(c2ccccc2)c2ccccc2)cc1	-8	9	0	6	-5	5
Cc1ccc(C(=O)OCC(=O)Nc2sc3c(c2C#N)CCCCC3)cc1NC(=O)c1ccco1	4	-9	3	0	-8	-11
O=C(CN1C(=O)S/C(=C\c2cc(Cl)c(O)c(Cl)c2)C1=O)Nc1ccccc1	0	1	5	25*	12	15
Cc1nn(CC(=O)Nc2ccc(C(=O)N3CCCC3)cc2)c(=O)c2ccccc12	4	-5	1	3	-10	3
O=C(Nc1ccnn1C1CCN(CCCC2CCCC2)CC1)c1ccccc1Cl	0	4	0	3	-1	8
CN(CC(=O)Nc1ccc(Cl)c(Cl)c1)C(=O)C12CC3CC(CC(C3)C1)C2	-4	26*	3	1	-10	6
CC(=O)NC(CCS(C)(=O)=O)C(=O)Nc1ccc(Cl)c(Cl)c1 (stereo not drawn)	7	-1	2	27*	1	-6
CC(/C=C1\SC(=S)N(CCC(=O)Nc2ccc(O)cc2)C1=O)=C\c1ccccc1	15*	3	2	2	-15	7
Cc1ccc(N2C(=O)CC(Sc3nc4ccccc4o3)C2=O)cc1Cl (stereo not drawn)	6	30*	3	-3	-3	3
CC1=NN(c2nc(-c3ccc(F)cc3)cs2)C(=O)C1	11	5	2	30*	14	4
Cc1cccc(N(C(=O)CCC(=O)Nc2ccccn2)C(C(=O)NC(C)C)c2ccc(F)cc2)c1 (stereo not drawn)	6	-2	2	1	-2	5
CCCCCCNC(=O)C(=O)NCCc1ccc(Cl)cc1	-3	-2	0	-2	-4	7
O=C(COC(=O)c1cccc(Oc2ccccc2)c1)NCc1ccco1	-3	1	1	34*	36*	-5
O=C(Nc1ccccn1)c1ccc(Cl)s1	-3	8	-1	-5	0	7

Screens from PubChem BioAssay.
